Compound activity: PubChem BioAssay, several laboratories
Sampled rows, rich in hits. Any-hit rate of the full collection: about 2.2%.
MEX-5 binding = C. elegans MEX-5 TCR-2 RNA binding activity; MEX-5/FITC-TCR2 RNA binding, fluorescence polarization; stronger effect = lower value; activity score (negative = inhibition of binding), % at 10 µM; actives 0.38% (n = 300,000); AID 1832;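 active means inhibition past about -25% in most replicates, and total fluorescence under double the plate's negative control median, limit read from the data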;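 further: 0% = DMSO and -100% = 5 µM competing unlabeled TCR2 RNA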
Target sequence (Q9XUB2 whole entry, looked up): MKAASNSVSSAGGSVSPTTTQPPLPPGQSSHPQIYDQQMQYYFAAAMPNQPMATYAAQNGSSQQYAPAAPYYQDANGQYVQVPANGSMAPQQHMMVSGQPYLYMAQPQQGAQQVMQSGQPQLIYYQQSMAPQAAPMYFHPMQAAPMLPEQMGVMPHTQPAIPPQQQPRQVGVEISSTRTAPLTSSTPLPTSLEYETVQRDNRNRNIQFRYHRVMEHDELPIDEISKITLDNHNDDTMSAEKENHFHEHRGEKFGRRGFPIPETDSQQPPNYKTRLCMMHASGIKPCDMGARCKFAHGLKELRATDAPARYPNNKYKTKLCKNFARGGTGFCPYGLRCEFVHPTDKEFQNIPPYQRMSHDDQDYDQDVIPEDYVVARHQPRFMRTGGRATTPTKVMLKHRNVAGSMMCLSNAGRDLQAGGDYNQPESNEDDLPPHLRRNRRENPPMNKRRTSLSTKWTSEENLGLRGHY
V-ATPase pHluor = yeast V-ATPase proton transport regulation by pHLuorin; S. cerevisiae, pHLuorin cytosolic pH fluorescence; response, % at 10 µM; actives 0.37% (n = 350,000); in the data active means response mostly above about 7.3%, no sharp cut-off; inactive means mostly below about 5.4%; further: actives read high
m5-HT2A agonist = activates the mouse 5-HT2A serotonin receptor; P35363; CHO-K1 mHTR2A beta-arrestin complementation, luminescence; percent of 30 µM serotonin response; activation, % at 7.6 µM; actives 0.66% (n = 360,000); AID 624169;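 active means activation above a run cutoff, the mean activation of all tested compounds plus 3 SD, cut at about 14% in these data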;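 further: 0% = plate median of compound wells and 100% = 30 µM serotonin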
GASC-1 inh = human JMJD2C demethylase inhibition. Q9H3R0. GST-JMJD2C(1-420) H3K9me3 demethylation, DELFIA europium. inhibition, % at 2.35 µM. actives 0.069% (n = 330,000). AID 2099;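 active means more than half of a compound's replicate wells show inhibition beyond 50%, single wells judged on their own value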;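 further: signal counts dimethyl H3K9 product captured on neutravidin plate; 0% = median of DMSO wells and 100% = 0.3 times that DMSO median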
Granule exo inh = lytic granule exocytosis inhibition. inhibition, % at 10 µM. TALL-104 LAMP-1 surface exposure, flow cytometry; cells stimulated with thapsigargin and PMA. actives 0.66% (n = 360,000). AID 651702;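 active means inhibition above about 55%, limit read from the data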
VLA-4 inh = inhibition in a human VLA-4 binding assay; P13612; VLA-4 expressing cells, ligand binding flow cytometry; inhibition, % (about 7 µM as worked out from the volumes in the protocol); actives 0.2% (n = 330,000); AID 2557; in the data active means inhibition above about 50%
VATPase regulator = modulates yeast V-ATPase proton transport | actives 2% (n = 980) | shares compounds with V-ATPase pHluor | S. cerevisiae pHLuorin cytosolic pH | response, % at 10 µM | AID 602197; in the data active means response above about 24%;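 further: plate controls were vehicle wells for no effect and positive control wells for full effect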
Active calls of the source: *; ? = inconclusive; · = not tested or not shown.

SMILES | MEX-5 binding | V-ATPase pHluor | m5-HT2A agonist | GASC-1 inh | Granule exo inh | VLA-4 inh | VATPase regulator
Cc1ccc(S(=O)(=O)Nc2cnc3ccccc3c2)cc1 | 1 | 9.9* | 2 | -13 | -4 | -6 | -5
O=C(Nc1ccc2[nH]c(=O)[nH]c2c1)c1cccc([N+](=O)[O-])c1 | -1 | 8.9* | 6 | 4 | 4 | 5 | -1
C[C@@H]1CN([C@@H](C)CO)S(=O)(=O)c2ccc(Br)cc2O[C@@H]1CN(C)C(=O)c1ccncc1 | · | 5.2* | 5 | · | 2 | · | -1
COc1ccccc1-c1cccc2nccn12 | · | · | -3 | · | 11 | · | ·
CC(O)(CS(=O)(=O)Cc1ccccc1)c1ccccc1Cl (stereo not given) | 1 | 6.9* | 2 | -14 | -3 | 0 | -5
CCN(CC(=O)NCc1ccc(F)cc1)C(=O)c1ccc(C(=O)c2ccccc2)cc1 | 0 | -2 | 2 | -6 | 7 | 0 | ·
O=C(NCc1ccccc1)C(c1ccccc1F)n1c(=O)c(-c2cc3ccccc3[nH]2)nc2ccccc21 (stereo not given) | · | · | -5 | · | 13 | · | ·
O=C(Nc1nc2ccccc2[nH]1)c1ccc(Br)o1 | 1 | -2 | 0 | -27 | 1 | 7 | ·
O=c1[nH]n(-c2ccc(Cl)cc2)c(=O)c(Cl)c1Cl | 3 | 2 | -5 | -3 | 0 | -7 | 1
O=[N+]([O-])/C(C(Cl)=C(Cl)Cl)=C1\Nc2ccccc2O1 | -2 | -3 | 1 | 4 | -6 | 7 | ·
CCCC(=O)C1=C(O)C(C(=O)OC)C(C)(C)CC1=Nc1ccc(C)cc1 (stereo not given) | 1 | 8.3* | 8 | 1 | 0 | 24 | 1
O=C1CC(c2ccc(O)c(O)c2)Oc2c1ccc(O)c2O (stereo not given) | · | -3 | 3 | · | -2 | 10 | ·
Cc1ccc(C(C)C)c(OCC(=O)Nc2ccc3c(c2)nc(CCN2CCCCC2)n3C)c1 | -4 | 2 | -16 | 6 | 45 | 33 | ·
CN(CC(=O)Nc1ccccc1Br)C(=O)c1cc([N+](=O)[O-])ccc1N1CCOCC1 | 1 | 7.0* | 0 | 8 | -4 | -9 | -1
CC1(C)CC(=O)C(C(C2=C(O)CC(C)(C)CC2=O)c2cccs2)C(=O)C1 (stereo not given) | -1 | 11* | -3 | -3 | -2 | 1 | 35*
CC(CN1CCCCC1)OC(=O)CCc1ccccc1 (stereo not given) | 2 | 9.8* | 0 | 7 | 14 | 0 | 6
CCOCCCNC(=O)CN1CCN(S(=O)(=O)c2ccc3c(c2)CCC3)CC1 | · | 0 | 1 | -4 | 0 | 5 | ·
O=C(Nc1ccc(Nc2ccccc2)cc1)C1CC1 | 0 | 7.5* | -7 | -1 | -2 | -1 | 7
Cc1nn(Cc2c(F)c(F)c(F)c(F)c2F)c(C)c1NC(=O)c1ccc(COc2ccccc2Cl)cc1 | 0 | 16* | -2 | -8 | 0 | · | 0
O=C(Nc1ccc(F)cc1)Nc1cc(S(=O)(=O)N2CCOCC2)ccc1N1CCCC1 | 0 | 8.6* | 1 | 16 | -2 | -2 | -3
COCCCNC(=O)CN(Cc1ccccc1)S(=O)(=O)c1ccccc1 | 0 | -2 | -7 | 20 | 2 | -1 | ·
CC/C(C)=N\NC(=O)CNC(=O)c1ccc(Cl)cc1Cl | -1 | 12* | -2 | -5 | -7 | -6 | 2
CC(C)(C)OC(=O)NCC(=O)NNC(=O)C(C(=O)OCc1ccccc1)c1ccccc1 (stereo not given) | · | 8.8* | -1 | 2 | 3 | 3 | -1
CCn1c(SCC(=O)NC2CCCC2)nnc1-c1c[nH]c2ccccc12 | 1 | 13* | -6 | 6 | -6 | 3 | 2
COc1cc(/C=N/NC2=NC(C)(C)Cc3ccccc32)cc(OC)c1OC | 1 | 8.2* | -2 | 25 | 0 | -6 | 2
SMILES | MEX-5 binding | V-ATPase pHluor | m5-HT2A agonist | GASC-1 inh | Granule exo inh | VLA-4 inh | VATPase regulator
O=C(/C=C/c1cccc([N+](=O)[O-])c1)OCC(=O)N1CCN(C(=O)c2ccco2)CC1 | · | 12* | 7 | -5 | -3 | -8 | 3
COc1cccc(-n2cc(C(=O)NC(C)C)c3ccccc3c2=O)c1 | 2 | 1 | 4 | 10 | -12 | 20 | ·
CCN1CCN(C(CNS(=O)(=O)c2ccccc2)c2cccnc2)CC1 (stereo not given) | 3 | -3 | -5 | -2 | 2 | -16 | ·
Cc1c(OCC(=O)N(C)c2ccccc2)ccc2c3c(c(=O)oc12)CCC3 | -2 | 2 | -5 | -3 | 51 | 4 | ·
CC(C)C1N(C(N)=S)N=CC1(C)C (stereo not given) | 1 | -1 | 6 | -10 | 1 | -3 | ·
O=C(c1ccc(CS(=O)c2ccc(Br)cc2)o1)N1CCN(C2CCCCC2)CC1 (stereo not given) | · | 79* | 1 | · | 5 | · | 2
CCCC(=O)Nc1ccc(C(=O)Nc2cccc(OC)c2)cc1 | 1 | 9.7* | 2 | 1 | 2 | 5 | 3
COc1ccc2c(c1)C(CC(=O)NN)CCC2 (stereo not given) | · | 13* | -5 | · | -3 | · | 0
Cn1c(SCC(=O)Nc2ccccc2)nc(O)cc1=O | 1 | 8.9* | 1 | 1 | -1 | -10 | -1
O=C(Nc1cccc(O)c1)N1CCOCC1 | 2 | -2 | 1 | 0 | 3 | -6 | ·
CN(C)S(=O)(=O)c1ccc(NC(=O)CN2CCN(c3ccccn3)CC2)cc1 | 1 | -4 | 11 | 10 | 0 | 4 | ·
CCN(CC)CCNC(=O)c1ccc(NC(=O)c2cc(S(=O)(=O)N3CCCCC3)ccc2N2CCOCC2)cc1 | · | 3 | 4 | · | -7 | · | ·
O=C(O)c1cc([N+](=O)[O-])ccc1Oc1ccccc1 | · | 3 | -2 | · | -8 | · | ·
O=C1CN(C(=O)COc2ccc(Br)cc2Br)c2ccccc2N1 | -2 | 8.8* | 2 | 1 | 1 | 3 | 3
Cc1ccc(NC(=O)COc2ccc(/C=N/NC(=O)CSCc3ccccc3)cc2)cc1 | 1 | 0 | 1 | -7 | -8 | 0 | ·
COc1cccc(/C=c2\s/c(=C/C(=O)c3ccc(C)cc3)[nH]c2=O)c1OC | -4 | 8.0* | 1 | -4 | 6 | 9 | -54
O=C(Nc1ccccc1C(=O)Nc1ccncc1)c1cccc([N+](=O)[O-])c1 | 0 | 13* | 4 | ? | 3 | 5 | 0
O=C(O)CC(CNS(=O)(=O)c1ccccc1)c1ccccc1 (stereo not given) | 2 | 7.1* | 10 | 2 | 0 | 10 | -2
COc1ccc(CN2C(=O)c3cccnc3C2=O)cc1S(=O)(=O)N(C)Cc1ccco1 | -3 | 3 | 4 | -6 | 0 | 3 | ·
